Bioassay records from PubChem.
TDP1 cell noCPT: qHTS for Inhibitors of human tyrosyl-DNA phosphodiesterase 1 (TDP1): qHTS in cells in absence of CPT. DT40 Tdp1-/- hTDP1 cells, no CPT, ATP luminescence, 48 h. Potency, µM (top dose mostly 46.2 µM), usual class: inhibitors. 15% of 420,000 active; note: nearly all actives have a fitted effect of over 55% in size
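No-CPT arm: Tdp1-/-;hTDP1 DT40 cells (400/well) plus compounds, incubated ≥48 hr at 37 °C. Readout CellTiter-Glo luminescence.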
HT1080 IDH1KD tx: kills HT-1080 cells with IDH1 knockdown. HT-1080 IDH1 knockdown viability, ATP luminescence, 48 h. Potency, µM (series often up to 46.1 µM), usual class: cytotoxic. 2% of 360,000 active. AID 686971
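% activity derives from luminescence (CellTiter-Glo), normalised to DMSO and no-cell wells. HT-1080-IDH1KD cells, 750/well, had 48 h compound exposure at 37 °C.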
TGFb SMAD3 inh: inhibitors of TGF-b signaling; 1.2% of 410,000 active; HepG2 CAGA-GFP TGF-b/SMAD3 reporter, GFP fluorescence, 18 h; TGF-beta stimulated, 500 pg/mL final; AID 588855; Potency, µM (doses to about 46.1 µM), usual class: inhibitors; note: nearly all actives have a fitted effect of over 65% in size
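HEPG2 CAGA-GFP cells (1000/well, DMEM with 1% FBS) were pre-incubated 2 h at 37 degrees C, given compound by pin tool, then stimulated with TGF-beta at 500 pg/mL final for 18 h before per-cell GFP fluorescence imaging.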
HepG2 viability: counter-screen for TGF-b inhibitors: cytotoxicity in HepG2 cells. AID 588856. 0.76% of 410,000 active. Potency, µM (top dose mostly 46.1 µM), actives largely listed as cytotoxic. HepG2 CAGA-GFP viability, ATP luminescence, 18 h
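CellTiter-Glo luminescence gave cytotoxicity after 18 hours at 37 degrees C. The cells were HepG2 CAGA-GFP in 1% FBS DMEM, stimulated with 500 pg/mL TGF-beta after compound addition. %Activity was normalised to no-cell wells (complete cell-killing) and DMSO (no toxicity), and curves were fitted and classified.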
HT1080-NT tox: kills 2HG-producing HT-1080-NT fibrosarcoma cells; HT-1080-NT fibrosarcoma viability, CellTiter-Glo ATP luminescence, 48 h; Potency, µM (doses to about 46.1 µM), hits mostly cytotoxic; 1.6% of 360,000 active;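 note: NT is the 2HG producing partner of a matched IDH1 knockdown line; nearly all actives have a fitted effect of over 55% in size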
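HT-1080-NT fibrosarcoma cells (2HG-overproducing), 750 cells/well in RPMI with 5% FBS, dosed after 2 h and incubated 48 h at 37C. CellTiter-Glo luminescence normalized to DMSO and no-cell wells; concentration-response curves fitted and classed.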
TDP1 cell CPT: DT40-hTDP1 cell growth loss with CPT; Potency, µM (highest dose often 46.2 µM), hits mostly inhibitors; AID 686979; chicken DT40 Tdp1-/-;hTDP1 cells + 20 nM CPT, ATP luminescence, 48 h; 12% of 420,000 active; note: nearly all actives have a fitted effect of over 55% in size
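Chicken DT40 Tdp1-/- cells stably complemented with human TDP1 were seeded at 400 cells/well in medium containing 20 nM camptothecin, exposed to pin-transferred compounds, and grown at 37 °C for at least 48 hr. Viability was read as ATP luminescence.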
Large screens that a line does not name were inactive. Compounds with a hit are over-represented: about 17% of the library has one in this group of screens. Calls come from the whole dose curve; as a rule, active = well fitted curve in the direction sought with a large enough effect; inconclusive = small, poorly fitted or top-dose-only effect, or another doubt; inactive = no such curve, though single readings can be large; an effect the other way counts as inactive or inconclusive.

Cc1noc(C)c1S(=O)(=O)N(C)C[C@H]1Oc2c(NS(=O)(=O)c3cn(C)cn3)cccc2C(=O)N([C@H](C)CO)C[C@@H]1C	none
CC1=NN(c2nc(-c3ccc(C)cc3)cs2)C(=O)C1N=Nc1ccccc1O (stereo not drawn)	TDP1 cell noCPT 4.6µM, HT1080 IDH1KD tx inconclusive, TDP1 cell CPT 4.1µM
O=C(CSc1nc2c([nH]c3ccccc32)c(=O)n1-c1cccc(Cl)c1)N1CCc2ccccc21	TDP1 cell noCPT inconclusive, TDP1 cell CPT inconclusive (no result: HT1080 IDH1KD tx, HT1080-NT tox)
O=C(c1cccc(S(=O)(=O)N2CCc3ccccc32)c1)N1CCN(c2ccccc2)CC1	TDP1 cell noCPT 29.1µM, HT1080 IDH1KD tx inconclusive, HT1080-NT tox 13µM, TDP1 cell CPT inconclusive
Cc1cc2oc(=O)cc(COC(=O)c3n[nH]c4ccccc34)c2cc1C	TDP1 cell noCPT inconclusive, TDP1 cell CPT inconclusive
CCOC(=O)CSc1nc2c(sc3ccccc32)c(=O)n1Cc1ccc(C)cc1	TDP1 cell noCPT inconclusive, TDP1 cell CPT 21µM (no result: HT1080 IDH1KD tx, HT1080-NT tox)
COc1ccc(S(=O)(=O)Nc2ccccc2C(F)(F)F)cc1	TDP1 cell noCPT inconclusive, HT1080 IDH1KD tx inconclusive
CC(NC(=O)CCc1nnc(-c2ccc(-c3ccccc3)cc2)o1)c1nc2ccccc2[nH]1 (stereo not drawn)	TDP1 cell noCPT 16µM, TDP1 cell CPT 18µM
COc1ccc(C(=O)c2c(N)c(C(=O)Nc3ccccc3Cl)c3ccccn23)cc1	none (no result: HT1080 IDH1KD tx, HT1080-NT tox)
Cc1ccc(N(C(=O)c2snc(C(N)=O)c2N)C(C(=O)NCc2ccccc2)c2ccncc2)c(C)c1 (stereo not drawn)	TDP1 cell noCPT inconclusive, TDP1 cell CPT inconclusive
COc1ccc(C(C)(NC(C)=O)c2nc(-c3cc(F)cc(F)c3)cs2)cc1 (stereo not drawn)	TDP1 cell noCPT 21µM, TGFb SMAD3 inh inconclusive, TDP1 cell CPT 16µM
Cn1c(=O)n(C)c2cc([N+](=O)[O-])c(N3CCN(C(=O)c4ccccc4Cl)CC3)cc21	TDP1 cell noCPT 16µM, HT1080-NT tox inconclusive, TDP1 cell CPT 21µM
Fc1ccc(Oc2nc(-c3ccccn3)nc3ccccc23)cc1	TDP1 cell noCPT 5.8µM, HT1080 IDH1KD tx inconclusive, TGFb SMAD3 inh inconclusive, TDP1 cell CPT 4.6µM
CCOC(=O)CSc1nc(N)c(C#N)cc1C#N	TDP1 cell noCPT 16µM
Cc1ccc(NC(=O)CSCC(=O)NCCc2ccccc2)c(C)c1	none
Cc1cccc(-n2nc(C(=O)c3ccco3)cc(-c3nc4ccccc4[nH]3)c2=N)c1	TDP1 cell noCPT 8.2µM, TDP1 cell CPT 16.4µM
C/C(Cn1cnc([N+](=O)[O-])n1)=N/NC(=O)COc1c(Cl)cc(Cl)cc1Cl	none
O=C(O)c1cccc(N2C(=O)/C(=C/c3ccc(SCc4ccc(Cl)cc4)o3)SC2=S)c1	TDP1 cell noCPT inconclusive, HT1080 IDH1KD tx inconclusive, TDP1 cell CPT 20.6µM
Nc1ccccc1C(=O)NC1CCCNC1=O (stereo not drawn)	none
COc1cc(C(=O)NNC(=S)NC(=O)c2ccc3c(c2)OCO3)cc(OC)c1OC	TDP1 cell noCPT inconclusive, HT1080 IDH1KD tx inconclusive, HT1080-NT tox inconclusive, TDP1 cell CPT 21µM
COc1cc(C(c2sc3nc(C)nn3c2O)N2CCc3ccccc3C2)cc(OC)c1OC (stereo not drawn)	TDP1 cell noCPT 10µM, TDP1 cell CPT 23µM
CCCCn1c(N)c(N(CCOC)C(=O)C2CCN(S(=O)(=O)c3ccc(Cl)cc3)CC2)c(=O)[nH]c1=O	none
O=C(NC(Cc1c[nH]c2ccccc12)C(=O)O)c1ccc(Br)cc1 (stereo not drawn)	none
CCOC(=O)CNC(=O)Cn1cnc2c(nnn2-c2ccc(OC)cc2)c1=O	none
COc1ccc(NC(=O)c2ccco2)cc1NC(=O)C(C)(C)Oc1ccc(Cl)cc1	TDP1 cell noCPT inconclusive, TGFb SMAD3 inh inconclusive, TDP1 cell CPT 18µM (no result: HT1080 IDH1KD tx, HT1080-NT tox)
